# Values without a mark were called inactive. Active and inactive are the calls of the source. Rule as the data show it, unless noted: active = inhibition above about 44%; inactive = the rest.
# Legend:
# [1] = StAR promoter reporter inhibitors, counter-screen for LRH-1 inverse agonist project, cell-based, luminescence, high throughput (AID 651611; in the data active = inhibition above about 28%); details: StAR promoter luciferase reporter counterscreen, at 3.6 µM, stronger effect = higher value
# [2] = molecular target: Nuclear receptor subfamily 5 group A member 2 (Homo sapiens) (UniProt O00482); assay: LRH-1 (NR5A2) inverse agonists, retest, confirmation, cell-based, luminescence (AID 651613; in the data active = inhibition above about 42%;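 also: HEK293T cells co-transfected with LRH-1 and StAR promoter luciferase reporter; 0% = vehicle wells and 100% = parental cells lacking receptor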); details: cell-based LRH-1 luciferase reporter, inverse agonism; at 3.6 µM; stronger effect = higher value
# Nuclear receptor subfamily 5 group A member 2 (Homo sapiens), sequence (O00482 whole entry, looked up): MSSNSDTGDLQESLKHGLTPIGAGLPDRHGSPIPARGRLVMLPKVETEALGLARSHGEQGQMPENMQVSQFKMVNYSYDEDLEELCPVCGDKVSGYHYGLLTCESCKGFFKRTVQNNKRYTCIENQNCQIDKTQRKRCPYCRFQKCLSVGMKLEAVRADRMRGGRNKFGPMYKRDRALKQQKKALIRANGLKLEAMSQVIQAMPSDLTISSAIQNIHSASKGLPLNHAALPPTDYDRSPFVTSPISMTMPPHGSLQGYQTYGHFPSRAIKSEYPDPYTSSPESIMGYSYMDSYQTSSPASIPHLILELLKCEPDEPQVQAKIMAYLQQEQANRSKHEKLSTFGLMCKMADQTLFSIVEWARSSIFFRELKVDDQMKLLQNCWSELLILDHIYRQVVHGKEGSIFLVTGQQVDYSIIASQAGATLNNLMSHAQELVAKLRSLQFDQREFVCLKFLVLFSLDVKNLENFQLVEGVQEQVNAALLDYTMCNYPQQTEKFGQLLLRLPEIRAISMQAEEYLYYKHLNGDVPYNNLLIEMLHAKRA
# [3] = molecular target: Steroidogenic factor 1 (Homo sapiens) (UniProt Q13285); assay: SF1 (NR5A1) inverse agonists, counter-screen for LRH-1 inverse agonist project, cell-based, luminescence, high throughput (AID 651614); details: cell-based SF1 luciferase reporter, at 3.6 µM, stronger effect = higher value;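 also: cells cotransfected with StAR promoter reporter and SF1 expression vector; 0% = vehicle on cells with receptor and 100% = vehicle on cells lacking receptor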
# Steroidogenic factor 1 (Homo sapiens), sequence (Q13285 whole entry, looked up, the tested form may be a part): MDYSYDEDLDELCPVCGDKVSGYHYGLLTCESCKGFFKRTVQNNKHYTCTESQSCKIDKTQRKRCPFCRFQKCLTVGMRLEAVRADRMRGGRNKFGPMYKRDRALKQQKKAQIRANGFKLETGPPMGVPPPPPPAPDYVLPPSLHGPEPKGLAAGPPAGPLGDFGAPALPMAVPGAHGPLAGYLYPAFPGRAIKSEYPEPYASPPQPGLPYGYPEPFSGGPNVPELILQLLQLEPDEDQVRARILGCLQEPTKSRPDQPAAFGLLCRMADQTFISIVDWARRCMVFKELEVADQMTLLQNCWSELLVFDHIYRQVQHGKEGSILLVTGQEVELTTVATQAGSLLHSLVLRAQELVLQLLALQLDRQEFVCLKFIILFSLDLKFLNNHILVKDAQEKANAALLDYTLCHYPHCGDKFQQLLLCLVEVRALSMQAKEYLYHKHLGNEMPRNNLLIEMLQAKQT
# [4] = VP16 transactivation reporter inhibitors, counter-screen for LRH-1 inverse agonist project, cell-based, luminescence, high throughput (AID 651615; in the data active = inhibition above about 33%); details: Gal4-VP16 luciferase reporter cells, at 3.6 µM, stronger effect = higher value
Structure (SMILES),inhibition [1],inhibition [2],inhibition [3],inhibition [4]
COc1ccc(NC(=O)CN2C(=O)NC3(CCCC3)C2=O)cc1,-8.92%,51.2% (active),47.5% (active),-17.1%
O=C(CSc1nc(=O)n2cc(Cl)ccc2n1)Nc1ccc2c(c1)OCCO2,3.01%,47.8% (active),44.1% (active),-4.83%
O=C(Nc1cccc([N+](=O)[O-])c1)c1ccc([N+](=O)[O-])o1,24%,64.7% (active),70.5% (active),-20.3%
COc1cccc(C(C)(O)c2nc(-c3ccc(S(C)(=O)=O)cc3)cs2)c1 (stereo not drawn),7.7%,58.2% (active),62.1% (active),24%
O=C(Nc1ccc2oc(-c3ccccc3F)nc2c1)c1ccc([N+](=O)[O-])o1,-5.27%,46% (active),56% (active),-24.7%
O=C(CCl)Nc1ccccc1C(=O)c1ccccc1,1.14%,48.4% (active),50% (active),-2.6%
CCOc1cc2c(cc1OCC)C(c1ccc(OC)cc1)N(c1ccccc1)C(=O)C2 (stereo not drawn),-4.63%,3.16%,-5%,-4.52%
NC(=O)c1oc2ccccc2c1NC(=O)c1ccc([N+](=O)[O-])o1,23.2%,67.6% (active),69.1% (active),-9.15%
Cc1ccc(SCC(=O)Nc2ccc(N3CCOCC3)cc2)cc1C,-0.13%,51.6% (active),47.2% (active),-10.5%
CN(C)c1nnnn1-c1cccc(Oc2ncc(C(F)(F)F)cc2Cl)c1,8.18%,38.6%,38.3%,-5.85%
Cc1ccccc1NC(=O)c1ccc([N+](=O)[O-])o1,8.33%,64.8% (active),57.6% (active),-16%
COc1ccc(C2=Nn3c(nnc3-c3ccccc3OC)SC2)cc1OC,52.6% (active),58.7% (active),64% (active),11.1%
CS(=O)(=O)c1ccc(-c2cc(NC=O)c3ncc(-c4ccc(F)cc4)n3c2)cc1,13.9%,56% (active),55% (active),1.21%
CCn1c(=O)[nH]c(=O)c2c(N)c(C(=O)c3cc(F)ccc3F)sc21,10.4%,59.5% (active),54.2% (active),10.3%
Cc1ccc(S(=O)(=O)Nc2ccc3c(c2)n(C)c(=O)n3C)cc1,40.1% (active),48.8% (active),38.3%,-96.8%
Cc1ccc(NC(=O)[C@H](Cc2c[nH]c3ccccc23)NC(=O)[C@@H]2Cc3ccccc3CN2)c(C)c1,78.4% (active),3.94%,71.4% (active),77.5% (active)
O=C(CCl)Nc1cccc2ncccc12,55.6% (active),61.7% (active),60.9% (active),-58.5%
COc1cc(NC(=O)CN2C(=O)NC(c3ccccc3)(c3ccccc3)C2=O)c(C)cc1[N+](=O)[O-],24.1%,46% (active),35.3%,9.47%
O=C(COc1ccc(S(=O)(=O)N2CCCC2)cc1Cl)Nc1ccc2c(c1)OCO2,0.49%,50.4% (active),37%,-9.34%
COc1cc(NC(=O)c2ccc([N+](=O)[O-])o2)ccc1NC(=O)c1cccs1,30.9% (active),61.1% (active),61.9% (active),-9.17%
CCn1cc(CN(C)S(=O)(=O)c2ccc3ccccc3c2)c(C)n1,-0.8%,50.9% (active),52.5% (active),40.2% (active)
Cc1c(OCC(=O)NCCCN2CCOCC2)ccc2c(-c3ccccc3)cc(=O)oc12,2.78%,37.8%,36.5%,5.76%
COC(=O)c1ccc(NC(=O)COc2cccc(-n3cnnn3)c2)cc1,-5.38%,41.3% (active),32.5%,-9.98%
C=CC(=O)N1C/C(=C/c2ccc(F)cc2)C(=O)/C(=C\c2ccc(F)cc2)C1,27.1%,80% (active),86.7% (active),63% (active)
O=C(CSc1nnc(Cc2cccs2)n1-c1ccccc1)Nc1ccc2c(c1)OCCO2,-2.83%,34.8%,31.1%,-2.43%
CC(=O)c1ccc(NC(=O)CSC2=NS(=O)(=O)c3cc(Cl)ccc3N2)cc1,7.81%,43.6% (active),44.5% (active),-9.28%

Structure (SMILES),inhibition [1],inhibition [2],inhibition [3],inhibition [4]
COc1ccccc1Oc1nnnn1-c1ccc(C(N)=O)cc1,15.4%,48% (active),51.8% (active),-9.03%
COc1ccc(OC)c(NC(=O)c2ccccc2NC(=O)c2ccco2)c1,12.6%,45.3% (active),47.3% (active),-1.48%
CCCc1cc(=O)oc2c(C)c(OCC(=O)NCCCn3ccnc3)ccc12,-1.87%,47.8% (active),35.9%,-19.5%
O=C(CCl)Nc1ccc(N2CCCCCC2)cc1,25%,54.6% (active),51.3% (active),-8.63%
COc1cc(C(=O)NC2CCN(C)CC2)ccc1Nc1ncc2c(n1)N(C1CCCCC1)CCC(=O)N2C,60.6% (active),54.4% (active),40%,-159%
CN(Cc1cccs1)c1nc(-c2cccnc2)nc2ccccc12,9.82%,54.4% (active),43% (active),5.14%
NC(=O)C1CCN(C(=O)COc2ccc3c4c(c(=O)oc3c2)CCC4)CC1,5.21%,42.7% (active),36.4%,-10.9%
CC(=O)c1ccc(NC(=O)C(C)O/N=C(\N)c2ccccc2)cc1 (stereo not drawn),10.5%,51.7% (active),41.8%,-7.19%
CCn1nnc(NC(=O)c2ccc([N+](=O)[O-])o2)n1,10.3%,57.8% (active),59.9% (active),-13.8%
O=C1/C(=C\c2ccc(Cl)c(Cl)c2)CN(C(=O)CCN2CCOCC2)C/C1=C/c1ccc(Cl)c(Cl)c1,67.9% (active),93.2% (active),92.9% (active),79% (active)
CCOC(=O)c1cnc(-n2nc(C)cc2C)nc1NC1CCCC1,0.01%,56.9% (active),52.4% (active),9.25%
Cc1cc(C(=O)N/N=C/c2ccc([N+](=O)[O-])o2)c(C)o1,9.16%,71.5% (active),65.2% (active),3.18%
C#CCN(C[C@@H]1[C@@H](OC(=O)NCc2ccc(OC)c(OC)c2)[C@@H](OC(=O)NCc2ccc(OC)c(OC)c2)Cn2c(=O)ccc(=O)n21)S(=O)(=O)c1ccc(C)cc1,16.6%,40%,35.7%,10.2%
O=[N+]([O-])c1cnccc1Nc1cccc(F)c1,11.5%,62.3% (active),55.1% (active),10%
CCOc1ccc(NC(=O)COC(=O)c2cc([N+](=O)[O-])ccc2N2CCOCC2)cc1,6.26%,55.9% (active),50.6% (active),-1%
CCc1nc(SCC(=O)N2CCc3cc(OC)c(OC)cc3C2)c(C#N)cc1C,3.35%,47.4% (active),45.4% (active),1.24%
CC(C)NC(=O)N1Cc2cc(C(=O)NC3CCCC3)nc(-c3cccc(-c4cccnc4)c3)c2[C@@H]1CCO,24.3%,45.1% (active),42.1%,5.54%
O=C(N/N=C/c1ccc([N+](=O)[O-])o1)c1ccc2c(c1)OCO2,37.2% (active),78.3% (active),91.2% (active),-5.58%
O=C(CCl)Nc1cccn2ncnc12,33.1% (active),49.3% (active),54.6% (active),-31.4%
COc1ccc2c(c1)c[n+](C)c1c3cc(OC)c(OC)cc3ccc21,12.1%,58.3% (active),56.5% (active),68.9% (active)
COc1ccc(OC)c(-n2c(-c3ccc(S(C)(=O)=O)cc3)cc(C=O)c2C)c1,25%,48.2% (active),55.3% (active),-41.9%
COc1ccc(C2(C)NC(=O)N(CC(=O)Nc3ccc(C)cc3Br)C2=O)cc1OC (stereo not drawn),15.7%,40.8%,28.4%,0.45%
CO/N=C/C(=N\Nc1cc(OC)cc(OC)c1)C(=O)c1ccccc1,13.2%,63.4% (active),58.3% (active),0.16%
CC(NC(=O)c1ccco1)C(c1cccs1)N1CCN(c2ccccc2)CC1 (stereo not drawn),6.91%,34.9%,34.2%,-0.25%
O=C(COC(=O)C1CC1)NCCc1ccc(Cl)cc1,4.21%,45.3% (active),39.1%,-2.95%
O=C(CC1C(=O)NCCN1C(=S)Nc1ccccc1)Nc1ccc2c(c1)OCCO2 (stereo not drawn),10.3%,53.8% (active),63.2% (active),-25.2%

# Source: PubChem BioAssay
